Test results published in PubChem BioAssay (Tox21).
Inconclusive results are not listed. Active and inactive are the calls of the source. Unless noted, calls follow the shape of the dose curve; as a rule, active = well fitted curve in the direction sought with a large enough effect in the repeat runs; inconclusive = weak or mixed curves; inactive = no such curve, though single readings can be large; an effect the other way counts as inactive or inconclusive.

What was measured:
[1] = qHTS assay to identify small molecule agonists of the RXR signaling pathway - cell viability counter screen (AID 1159529); also: nearly all actives have a fitted effect of over 50% in size
In short: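 RXR-alpha-UAS-bla HEK 293T cells in medium with 2% charcoal-stripped FBS were pre-incubated 5 hr, then compound-treated 16 hr at 37 C. Viability was read by CellTiter-Glo luminescence in the same wells as the beta-lactamase assay, with tetraoctyl ammonium bromide as positive control.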

[2] = qHTS assay to identify small molecule antagonists of the retinoid acid receptor (RAR) signaling pathway - cell viability counter screen (AID 1159551); also: nearly all actives have a fitted effect of over 35% in size
In short: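 C3RL4 RARE-luciferase cells, 1,000/well, incubated overnight, then dosed with compound plus 1 uM retinol (final). After 6 hr at 37 C, viability read by CellTiter-Glo ATP luminescence following 30 min at room temperature.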

[3] = qHTS assay to identify small molecule antagonists of the retinoic acid receptor (RAR) signaling pathway (AID 1159552; also: nearly all actives have a fitted effect of over 50% in size)
In short: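 Retinol signaling pathway inhibitors screened in C3RL4 RARE-luciferase reporter cells seeded overnight at 37 C, then compounds added with 1 uM (final) retinol as pathway substrate. After 6 hr at 37 C, luciferase luminescence read after 30 min at room temperature.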

[4] = qHTS assay to identify small molecule agonists of the retinoic acid receptor (RAR) signaling pathway (AID 1159553); conditions: C3RL4 RARE luciferase reporter, agonist, 6 h; activation: at 73.3 µM (top of the series)
In short: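 C3RL4 RARE-luciferase cells were seeded at 1,000/well and grown overnight at 37 C, then exposed to compounds for 6 hr at 37 C, 5% CO2. Luciferase reagent was added and luminescence was read after 30 min at room temperature.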

[5] = qHTS assay to identify small molecule antagonists of the estrogen related receptor (ERR) signaling pathway from Tox21 library - cell viability counter screen (AID 1224834); also: nearly all actives have a fitted effect of over 30% in size
In short: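 ERR reporter cells, 2,000 per well, rested 6 h, then exposed to compound in DMSO for 17.5 hours at 37 C. Viability read as fluorescence after 30 min with CellTiter-Fluor.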

[6] = qHTS assay to identify small molecule agonists of the constitutive androstane receptor (CAR) signaling pathway - cell viability counter screen (AID 1224836); also: nearly all actives have a fitted effect of over 45% in size
In short: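 HepG2 cells stably carrying hCAR and a CYP2B6-2.2kb reporter; 15-concentration compounds plus PK11195 (final 0.75 uM), 23 hr at 37 C/5% CO2. Viability read by CellTiter-Fluor fluorescence.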

[7] = qHTS assay to identify small molecule antagonists of the constitutive androstane receptor (CAR) signaling pathway - cell viability counter screen (AID 1224837); also: nearly all actives have a fitted effect of over 45% in size
In short: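 HepG2 cells stably carrying hCAR and CYP2B6-2.2kb reporter, stimulated with 50 nM CITCO and compounds at 15 concentrations for 23 h at 37 C. Viability measured by CellTiter-Fluor fluorescence.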

[8] = target: Nuclear receptor subfamily 1 group I member 3 (Homo sapiens) (UniProt Q14994); test: qHTS assay to identify small molecule agonists of the constitutive androstane receptor (CAR) signaling pathway (AID 1224839); also: nearly all actives have a fitted effect of over 15% in size
In short: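 HepG2 cells stably co-transfected with hCAR and a CYP2B6-2.2kb luciferase reporter; compounds at 15 concentrations with 0.75 uM PK11195 present. After 24 hr at 37 C, luciferase read by ONE-Glo luminescence.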

[9] = qHTS assay to identify small molecule antagonists of the estrogen related receptor signaling pathway with the pleiotropic PPARgamma coactivator (PGC) from Tox21 10K library - cell viability counter screen (AID 1224840; active = well fitted cell-killing curve with a large enough effect in the repeat runs, not every such curve was filed as active; also: nearly all actives have a fitted effect of over 40% in size)
In short: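 PGC/ERR cells (2,000/well) plated 6 h, then compound-treated for 17.5 h at 37 C. Viability measured by CellTiter-Fluor fluorescence after 30 min at 37 C, multiplexed with the pathway assay.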

[10] = target: Thyrotropin receptor (Homo sapiens) (UniProt P16473); test: qHTS assay to identify small molecule agonists of the thyroid stimulating hormone receptor (TSHR) signaling pathway (AID 1224843; calls by dose curve; also: nearly all actives have a fitted effect of over 45% in size)
In short: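 TSHR-expressing HEK293 cells (800 per well) were exposed to compounds for 30 min at room temperature. cAMP was then detected by HTRF competition with cAMP-d2 and anti-cAMP cryptate, read after 1 h at room temperature. Fifteen concentrations, triplicate.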

[11] = qHTS assay to identify small molecule agonists of the hypoxia (HIF-1) signaling pathway - cell viability counter screen (AID 1224844; calls by dose curve; also: nearly all actives have a fitted effect of over 50% in size)
In short: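 HRE-bla ME-180 cells, 2,000/well in 0.5% dialyzed FBS medium, treated 17 h at 37C with compounds. Viability read in the same wells as the bla reporter, by CellTiter-Glo luminescence after 30 min at room temperature.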

[12] = qHTS assay to identify small molecule agonists of the hypoxia (HIF-1) signaling pathway (AID 1224846; active = well fitted activation curve with a large enough effect in the signal ratio in the repeat runs, not every such curve was filed as active; the % refers to the signal ratio)
In short: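 HRE-bla ME-180 beta-lactamase reporter cells in medium with 0.5% dialyzed FBS, pre-incubated 5 h then exposed to compounds 17 h at 37C, 5% CO2; reporter induction read with CCF4-AM FRET substrate.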

[13] = qHTS assay to identify small molecule agonists of H2AX - cell viability counter screen (AID 1224847; calls by dose curve; also: top concentration of the series differs between compounds; nearly all actives have a fitted effect of over 30% in size)
In short: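 CHO-K1 cells plated overnight at 37C, then exposed 3 h at 37C to compounds at 15 concentrations (0.76% DMSO final). Viability by CellTiter-Glo luminescence after 30 min at room temperature.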

[14] = qHTS assay to identify small molecule agonists of H2AX (AID 1224845; active = well fitted activation curve with a large enough effect in the signal ratio in the repeat runs, not every such curve was filed as active; the % refers to the signal ratio)
In short: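 Wild-type CHO-K1 cells plated overnight, then exposed 3 hr at 37C to compounds at 15 concentrations (0.76% DMSO). Lysed, then HTRF anti-pH2AX(S139)-cryptate/anti-H2AX-d2 detection after 24 hr at room temperature; emissions 665 and 620 nm.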

[15] = target: Luciferin 4-monooxygenase (Photinus pyralis) (UniProt P08659); test: qHTS assay to identify small molecule inhibitors of firefly luciferase (AID 1224835); also: nearly all actives have a fitted effect of over 25% in size
In short: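 Quantitative HTS format; KM concentrations of both substrates. Purified P. pyralis FLuc activity quantified from luminescence images.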

[16] = qHTS assay to identify small molecule antagonists of the estrogen related receptor signaling pathway with the pleiotropic PPARgamma coactivator (PGC) from Tox21 10K library (AID 1224841; call rule not given here; also: actives are mostly falling curves and most rising ones were filed inactive; nearly all actives have a fitted effect of over 50% in size)
In short: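 PGC/ERR cell line, 2,000 cells/well, pre-incubated 6 hours at 37 C, then exposed to compounds for 18 hours at 37 C; luciferase read with One-Glo luminescence after 30 min at room temperature.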

[17] = qHTS assay to identify small molecule agonists of the estrogen related receptor signaling pathway with the pleiotropic PPARgamma coactivator (PGC) from Tox21 10K library (AID 1224842); also: nearly all actives have a fitted effect of over 15% in size
In short: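 PGC/ERR reporter cells (NTP line) were seeded 2,000 per well, rested 6 h at 37 C/5% CO2, then pin-dosed with compounds in DMSO for 18 h at 37 C; luciferase read by One-Glo luminescence after 30 min at room temperature.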

[18] = qHTS assay to identify small molecule antagonists of the estrogen related receptor (ERR) signaling pathway from Tox21 library (AID 1224848); also: nearly all actives have a fitted effect of over 50% in size
In short: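 Cells: ERR line, 2,000/well; 6 h preincubation 37 C/5% CO2. Cpd in DMSO via pin tool; 18 h, 37 C. ONE-Glo, 30 min RT, luminescence.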

[19] = qHTS assay to identify small molecule agonists of the estrogen related receptor (ERR) signaling pathway from Tox21 library (AID 1224849; calls by dose curve; also: nearly all actives have a fitted effect of over 15% in size)
In short: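 ERR reporter cells (NTP line) pre-incubated 6 hours at 37 C, then exposed to compounds for 18 hours at 37 C. ONE-Glo luciferase luminescence was read after 30 minutes at room temperature.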

[20] = target: Nuclear receptor subfamily 1 group I member 3 (Homo sapiens) (UniProt Q14994); test: qHTS assay to identify small molecule antagonists of the constitutive androstane receptor (CAR) signaling pathway (AID 1224838); also: nearly all actives have a fitted effect of over 40% in size
In short: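 HepG2 cells stably carrying hCAR and a CYP2B6-2.2kb luciferase reporter, seeded 4 hrs before compound (15 concentrations). Stimulated with 50 nM CITCO for 24 hr at 37 C. ONE-Glo luminescence read after 30 min at room temperature.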

Measured: Potency

Sequence of Thyrotropin receptor (Homo sapiens) (P16473 whole entry, looked up): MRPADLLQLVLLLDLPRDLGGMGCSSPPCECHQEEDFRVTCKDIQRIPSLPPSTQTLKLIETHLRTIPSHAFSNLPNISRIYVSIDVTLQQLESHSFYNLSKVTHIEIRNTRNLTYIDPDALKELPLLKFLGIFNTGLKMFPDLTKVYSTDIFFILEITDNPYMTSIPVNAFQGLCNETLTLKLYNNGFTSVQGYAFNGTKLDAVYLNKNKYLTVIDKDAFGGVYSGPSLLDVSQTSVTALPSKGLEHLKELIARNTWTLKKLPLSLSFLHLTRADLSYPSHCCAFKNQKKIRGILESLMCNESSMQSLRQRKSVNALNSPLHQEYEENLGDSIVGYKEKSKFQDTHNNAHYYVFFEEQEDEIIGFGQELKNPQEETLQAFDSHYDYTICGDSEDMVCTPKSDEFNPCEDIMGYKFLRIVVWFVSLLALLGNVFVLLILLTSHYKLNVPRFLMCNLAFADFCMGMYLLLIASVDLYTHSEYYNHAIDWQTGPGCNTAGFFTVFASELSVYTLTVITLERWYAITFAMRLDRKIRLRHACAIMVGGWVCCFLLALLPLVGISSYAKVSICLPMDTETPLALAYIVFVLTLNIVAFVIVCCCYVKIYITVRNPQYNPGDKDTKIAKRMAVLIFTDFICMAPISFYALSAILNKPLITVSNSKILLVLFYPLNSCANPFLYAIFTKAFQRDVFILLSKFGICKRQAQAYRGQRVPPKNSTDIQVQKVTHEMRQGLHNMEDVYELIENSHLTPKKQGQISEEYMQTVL
Sequence of Nuclear receptor subfamily 1 group I member 3 (Homo sapiens) (Q14994 whole entry, looked up): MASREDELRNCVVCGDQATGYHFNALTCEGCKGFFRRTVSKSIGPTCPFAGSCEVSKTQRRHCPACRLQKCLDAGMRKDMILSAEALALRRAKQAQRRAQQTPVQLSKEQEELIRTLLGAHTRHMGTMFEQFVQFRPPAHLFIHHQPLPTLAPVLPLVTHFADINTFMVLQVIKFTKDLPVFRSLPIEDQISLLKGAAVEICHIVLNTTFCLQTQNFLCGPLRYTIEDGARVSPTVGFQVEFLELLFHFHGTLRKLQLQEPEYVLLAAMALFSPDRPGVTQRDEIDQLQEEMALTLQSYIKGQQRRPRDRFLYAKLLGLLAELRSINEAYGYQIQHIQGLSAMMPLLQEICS
Sequence of Luciferin 4-monooxygenase (Photinus pyralis) (P08659 whole entry, looked up): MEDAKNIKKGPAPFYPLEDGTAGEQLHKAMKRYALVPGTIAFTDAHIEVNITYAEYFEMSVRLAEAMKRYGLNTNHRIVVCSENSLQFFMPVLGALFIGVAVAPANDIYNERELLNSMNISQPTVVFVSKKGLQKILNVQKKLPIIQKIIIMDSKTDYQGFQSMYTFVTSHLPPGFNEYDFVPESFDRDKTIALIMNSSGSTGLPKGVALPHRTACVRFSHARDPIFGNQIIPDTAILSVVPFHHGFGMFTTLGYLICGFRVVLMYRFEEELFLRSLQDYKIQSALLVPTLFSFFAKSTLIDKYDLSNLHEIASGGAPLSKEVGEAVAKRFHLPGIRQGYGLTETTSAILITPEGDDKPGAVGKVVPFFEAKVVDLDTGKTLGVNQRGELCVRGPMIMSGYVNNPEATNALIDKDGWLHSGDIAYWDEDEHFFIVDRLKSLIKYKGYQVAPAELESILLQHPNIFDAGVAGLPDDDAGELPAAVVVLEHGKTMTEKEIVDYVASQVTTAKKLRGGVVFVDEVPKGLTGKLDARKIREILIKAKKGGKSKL

CC(=O)N1CCN(c2ccc(O)cc2)CC1
not listed: [14] | [15] | [16] | [17] | [18] | [19] | [20]
inactive: all other assays above

C/C=C(\C)C(=O)OCC/C=C\CC
inactive: [1] | [2] | [3] | [4] | [5] | [6] | [7] | [8] | [11] | [14] | [13]

CN[C@@H]1[C@H](O)[C@H](NC)[C@H]2O[C@@]3(O)C(=O)C[C@@H](C)O[C@H]3O[C@@H]2[C@H]1O
not listed: [8] | [10] | [16] | [17] | [18] | [19] | [20]
inactive: all other assays above

CCN(CC)C(=O)C1CN2CCc3cc(OC)c(OC)cc3C2CC1OC(C)=O (stereo not drawn)
not listed: [8] | [10] | [14] | [16] | [17] | [18] | [19] | [20]
inactive: all other assays above

O=C1OC(=O)c2cc(Oc3ccc4c(c3)C(=O)OC4=O)ccc21
not listed: [8] | [10] | [12] | [16] | [17] | [18] | [19] | [20]
inactive: all other assays above

Cc1ccccc1OCC1CO1 (stereo not drawn)
not listed: [8] | [9] | [10] | [20]
inactive: all other assays above

CCC(=O)c1ccc(O)cc1
not listed: [10] | [11] | [15] | [16] | [17] | [18] | [19]
inactive: all other assays above

CCCCCC(=O)OCC
not listed: [8] | [9] | [13] | [16] | [17] | [18] | [19] | [20]
inactive: all other assays above

CCS(=O)(=O)CCn1c([N+](=O)[O-])cnc1C
not listed: [8] | [12] | [15] | [16]
inactive: all other assays above
